Measurements taken from the supplement of paper PMC10515830.
Structures can show the parent of a compound that is named as a salt.

What was measured:
Details in all cases: 10 µM; exposure time 6 h
[1] = tested on: Danio rerio larvae (5 dpf); experiment: difference in excitability vs DMSO (percentage points); higher = more excitable than DMSO
Procedure, shortened: (§1)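 In 96-well plates, 48 wild-type zebrafish larvae aged 5 dpf per compound received 100 µL egg water with library compound at 10 µM final for 6 h. Three hours into this, a 3-h programme of moving lines and 100 ms, 400Hz tones ran at 28.5 ℃ while plates were photographed every 6 s. Z-LaP Tracker scored the behaviours, and each is given as the compound mean minus the vehicle control mean in percentage points.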

[2] = tested on: Danio rerio larvae (5 dpf); experiment: difference in startle response vs DMSO (percentage points); higher = stronger startle than DMSO
Procedure, shortened: as §1

[3] = tested on: Danio rerio larvae (5 dpf); experiment: difference in activity during first hour vs DMSO (percentage points); higher = more activity than DMSO
Procedure, shortened: as §1

[4] = tested on: Danio rerio larvae (5 dpf); experiment: difference in habituation to acoustic stimuli vs DMSO (percentage points); higher = more habituation than DMSO
Procedure, shortened: as §1

[5] = tested on: Danio rerio larvae (5 dpf); experiment: difference in combined optomotor response to red, green and blue moving lines vs DMSO (percentage points); higher = stronger optomotor response than DMSO
Procedure, shortened: as §1

| Compound | difference in excitability [1] | difference in startle response [2] | difference in activity during first hour [3] | difference in habituation to acoustic stimuli [4] | difference [5] |
| --- | --- | --- | --- | --- | --- |
| COC1=CC(=O)C[C@@H](C)[C@]12Oc1c(Cl)c(OC)cc(OC)c1C2=O [Griseofulvin] | 3.76 | 5.64 | 19.9 | 2.87 | 8.4 |
| OC[C@@H](O)[C@@H](O)[C@H](O)[C@H](O)CO [D-Mannitol] | 1.16 | -0.914 | 5.26 | 3.53 | 4.85 |
| COc1cc(Nc2c(C#N)cnc3cc(OCCCN4CCN(C)CC4)c(OC)cc23)c(Cl)cc1Cl [Bosutinib] | 10.4 | 1.86 | -11.7 | -5.15 | 2.77 |
| CCCCc1nc(Cl)c(CO)n1Cc1ccc(-c2ccccc2-c2nnn[nH]2)cc1 [Losartan (potassium salt)] | 3.08 | 0.6 | 6.85 | -4.35 | -1.12 |
| CN(C)CCC[C@@]1(c2ccc(F)cc2)OCc2cc(C#N)ccc21 [Escitalopram] | 12.5 | -1.37 | -18.9 | 1.61 | 1.8 |
| N[C@H](C(=O)O)[C@H](O)c1ccc(O)c(O)c1 [Droxidopa] | 0.975 | 0.64 | 3.89 | 5.02 | 2.12 |
| CN1CCN(CCCN2c3ccccc3Sc3ccc(C(F)(F)F)cc32)CC1 [Trifluoperazine (hydrochloride)] | 11.8 | -1.73 | 23.8 | -10.9 | -0.14 |
| CO/N=C(\C(=O)N[C@@H]1C(=O)N2C(C(=O)[O-])=C(C[N+]3(C)CCCC3)CS[C@H]12)c1csc(N)n1 [Cefepime (hydrochloride hydrate)] | 1.19 | -0.767 | 1.35 | 1.3 | -1.46 |
| C[C@@H](Oc1cc(-c2cnn(C3CCNCC3)c2)cnc1N)c1c(Cl)ccc(F)c1Cl [(R)-Crizotinib] | 11.1 | -4.49 | -3.18 | 0.409 | -0.753 |
| O=P(O)(O)C(O)(Cc1cccnc1)P(=O)(O)O [Risedronate (sodium salt)] | 3.7 | 4.04 | 24.7 | -2.36 | 9.6 |
| CC(C)(O)c1ccccc1CC[C@@H](SCC1(CC(=O)O)CC1)c1cccc(/C=C/c2ccc3ccc(Cl)cc3n2)c1 [Montelukast (sodium salt)] | 10.4 | 2.54 | -3.93 | 1.58 | 3.42 |
| CN(C)C/C=C/C(=O)Nc1cc2c(Nc3ccc(F)c(Cl)c3)ncnc2cc1O[C@H]1CCOC1 [Afatinib (maleate)] | 20.1 | -1.05 | -11.3 | 5.63 | 8.09 |
| CC/C(=C(\c1ccccc1)c1ccc(OCCN(C)C)cc1)c1ccccc1 [Tamoxifen (citrate)] | -1.02 | -2.65 | 14.8 | -2.18 | -15.8 |
| CCCCC[C@H](O)/C=C/[C@H]1[C@H](O)CC(=O)[C@@H]1CCCCCCC(=O)O [Prostaglandin E1] | 15.5 | -3.01 | -8.7 | -1.03 | 0.226 |
| CCCN1CCCC[C@H]1C(=O)Nc1c(C)cccc1C [(-)-Ropivacaine (hydrochloride hydrate)] | -4.41 | -2.15 | 7.62 | -1.06 | 1.37 |
| O=C(c1cc(Cc2n[nH]c(=O)c3ccccc23)ccc1F)N1CCN(C(=O)C2CC2)CC1 [Olaparib] | -5.41 | -4.44 | 2.13 | -3.55 | 4.86 |
| CCNC(=O)[C@@H]1CCCN1C(=O)[C@H](CCCNC(=N)N)NC(=O)[C@H](CC(C)C)NC(=O)[C@@H](CC(C)C)NC(=O)[C@H](Cc1ccc(O)cc1)NC(=O)[C@H](CO)NC(=O)[C@H](Cc1c[nH]c2ccccc12)NC(=O)[C@H](Cc1c[nH]cn1)NC(=O)[C@@H]1CCC(=O)N1 [Leuprorelin (acetate)] | 16.2 | -0.397 | -3.87 | 1.37 | 4.92 |
| C[C@]12CCC(=O)C=C1CC[C@@H]1[C@@H]2[C@@H](O)C[C@@]2(C)[C@H]1CC[C@]2(O)C(=O)CO [Hydrocortisone] | 1.87 | 0.52 | 14.7 | 1.82 | 9.96 |
| COC(=O)C1=C(C)NC(C)=C(C(=O)OCC(C)C)C1c1ccccc1[N+](=O)[O-] (stereo not given) [Nisoldipine] | 7.56 | -9.87 | 0.119 | -9.06 | -16.9 |
| CCCS(=O)(=O)Nc1ccc(F)c(C(=O)c2c[nH]c3ncc(-c4ccc(Cl)cc4)cc23)c1F | -2.43 | -1.48 | -5.03 | 2.88 | -0.602 |
| CC(=O)OCC(=O)[C@@]1(O)CC[C@H]2[C@@H]3CCC4=CC(=O)CC[C@]4(C)[C@H]3C(=O)C[C@@]21C [Cortisone Acetate] | 2.07 | -1.29 | 1.26 | 3.11 | -0.38 |
| CN(CCOc1ccc(CC2SC(=O)NC2=O)cc1)c1ccccn1 (stereo not given) [Rosiglitazone] | 6.79 | -7.02 | 26.9 | -12.6 | -6.71 |
| O=C(O)c1ccc(-n2nc(-c3ccccc3O)nc2-c2ccccc2O)cc1 [Deferasirox] | 1.98 | -2.31 | 17.7 | 2.04 | 5.07 |
| C=CC(=O)N1CCC[C@@H](n2nc(-c3ccc(Oc4ccccc4)cc3)c3c(N)ncnc32)C1 [Ibrutinib] | 14.1 | 0.877 | -6.73 | -6.76 | 9.38 |
| CC(C)(C)NCC(O)c1ccc(O)c(CO)c1 (stereo not given) [Salbutamol] | 8.67 | 1.17 | 20.7 | -4.78 | 5.67 |
